Laboratory results: the supplement of paper PMC11732987, “Enantioselective OTUD7B fragment discovery through chemoproteomics screening and high-throughput optimisation” (Communications Chemistry, 2025)

Tests used:
Experiment in all cases: log2 ratio of Biotin-Ahx-Ub-VS probe labelling (fragment/DMSO); higher = less target engagement (more negative = stronger competition), active = hit call of the paper (q ≤ 0.05, log2 ratio ≤ -1)
Conditions in all cases: compound concentration: 200 uM; treatment time: 3 h
USP19 = biological target: T1, USP19 (UniProt O94966)
T1 sequence (whole entry): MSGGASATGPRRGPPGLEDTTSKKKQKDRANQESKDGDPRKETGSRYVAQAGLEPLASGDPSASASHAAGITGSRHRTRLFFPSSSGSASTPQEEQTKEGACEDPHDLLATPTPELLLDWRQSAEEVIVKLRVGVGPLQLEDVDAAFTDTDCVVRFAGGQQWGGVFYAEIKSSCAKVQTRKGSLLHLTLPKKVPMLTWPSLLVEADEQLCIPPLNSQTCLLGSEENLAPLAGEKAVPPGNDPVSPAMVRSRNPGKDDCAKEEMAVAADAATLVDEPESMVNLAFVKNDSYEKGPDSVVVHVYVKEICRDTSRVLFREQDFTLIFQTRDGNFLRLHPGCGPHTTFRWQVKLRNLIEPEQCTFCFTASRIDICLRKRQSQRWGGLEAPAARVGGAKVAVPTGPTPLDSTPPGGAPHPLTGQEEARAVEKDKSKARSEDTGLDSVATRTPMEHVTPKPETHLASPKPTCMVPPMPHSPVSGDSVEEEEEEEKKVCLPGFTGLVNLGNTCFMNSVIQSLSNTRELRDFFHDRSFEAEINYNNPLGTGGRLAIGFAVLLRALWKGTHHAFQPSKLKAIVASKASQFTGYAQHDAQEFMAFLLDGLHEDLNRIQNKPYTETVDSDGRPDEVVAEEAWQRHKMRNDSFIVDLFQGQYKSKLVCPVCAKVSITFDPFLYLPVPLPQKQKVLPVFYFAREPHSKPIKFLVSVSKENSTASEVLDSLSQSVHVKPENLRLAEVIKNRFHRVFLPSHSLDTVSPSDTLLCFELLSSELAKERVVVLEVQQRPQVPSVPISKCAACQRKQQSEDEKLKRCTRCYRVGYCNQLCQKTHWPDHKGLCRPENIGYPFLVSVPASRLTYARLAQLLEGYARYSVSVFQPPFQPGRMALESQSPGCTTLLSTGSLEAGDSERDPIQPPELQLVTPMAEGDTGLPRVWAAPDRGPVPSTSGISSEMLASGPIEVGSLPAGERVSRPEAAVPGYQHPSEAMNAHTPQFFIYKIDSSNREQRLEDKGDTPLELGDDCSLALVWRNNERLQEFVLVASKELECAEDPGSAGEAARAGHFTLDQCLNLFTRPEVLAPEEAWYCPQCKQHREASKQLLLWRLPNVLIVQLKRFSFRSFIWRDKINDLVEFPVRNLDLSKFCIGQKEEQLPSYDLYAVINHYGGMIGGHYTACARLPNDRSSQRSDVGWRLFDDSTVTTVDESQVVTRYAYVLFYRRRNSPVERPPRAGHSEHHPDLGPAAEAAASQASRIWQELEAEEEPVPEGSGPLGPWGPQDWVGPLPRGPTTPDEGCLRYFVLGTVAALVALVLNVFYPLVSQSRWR
Outline: (§1)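 Using Biotin-Ahx-Ub-VS at 0.5 µM final for 1 h, DUBs were labelled in HEK293T lysate (495 µg per sample) that had first been treated in triplicate with fragment at 200 µM or vehicle for 3 h. NeutrAvidin enrichment, LysC and trypsin digestion and diaPASEF LC-MS/MS followed. Spectronaut label-free quantities were global-median-normalised. Values are average log2 fragment/vehicle ratios by unpaired t-test, using proteins with ≥2 unique peptides.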

USP22 = biological target: T2, USP22 (UniProt Q9UPT9)
T2 sequence (whole entry): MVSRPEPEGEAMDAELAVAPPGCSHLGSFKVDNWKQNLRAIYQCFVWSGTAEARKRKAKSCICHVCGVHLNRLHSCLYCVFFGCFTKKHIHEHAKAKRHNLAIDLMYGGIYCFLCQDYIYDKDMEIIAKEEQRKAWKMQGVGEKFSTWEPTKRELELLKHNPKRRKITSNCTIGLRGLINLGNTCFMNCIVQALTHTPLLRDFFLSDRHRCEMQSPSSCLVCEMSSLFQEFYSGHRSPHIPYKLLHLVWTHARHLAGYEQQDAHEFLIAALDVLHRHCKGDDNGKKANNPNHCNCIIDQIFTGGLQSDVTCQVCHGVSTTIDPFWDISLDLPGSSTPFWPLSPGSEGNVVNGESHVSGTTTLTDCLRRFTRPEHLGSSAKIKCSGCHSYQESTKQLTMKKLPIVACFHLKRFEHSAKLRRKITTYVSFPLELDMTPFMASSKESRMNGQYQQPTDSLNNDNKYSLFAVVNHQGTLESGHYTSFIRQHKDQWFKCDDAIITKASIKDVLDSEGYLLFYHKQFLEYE
Outline: as §1

USP24 = USP24 (UniProt Q9UPU5)
Outline: as §1

USP25 = biological target: T3, USP25 (UniProt Q9UHP3)
T3 sequence (whole entry): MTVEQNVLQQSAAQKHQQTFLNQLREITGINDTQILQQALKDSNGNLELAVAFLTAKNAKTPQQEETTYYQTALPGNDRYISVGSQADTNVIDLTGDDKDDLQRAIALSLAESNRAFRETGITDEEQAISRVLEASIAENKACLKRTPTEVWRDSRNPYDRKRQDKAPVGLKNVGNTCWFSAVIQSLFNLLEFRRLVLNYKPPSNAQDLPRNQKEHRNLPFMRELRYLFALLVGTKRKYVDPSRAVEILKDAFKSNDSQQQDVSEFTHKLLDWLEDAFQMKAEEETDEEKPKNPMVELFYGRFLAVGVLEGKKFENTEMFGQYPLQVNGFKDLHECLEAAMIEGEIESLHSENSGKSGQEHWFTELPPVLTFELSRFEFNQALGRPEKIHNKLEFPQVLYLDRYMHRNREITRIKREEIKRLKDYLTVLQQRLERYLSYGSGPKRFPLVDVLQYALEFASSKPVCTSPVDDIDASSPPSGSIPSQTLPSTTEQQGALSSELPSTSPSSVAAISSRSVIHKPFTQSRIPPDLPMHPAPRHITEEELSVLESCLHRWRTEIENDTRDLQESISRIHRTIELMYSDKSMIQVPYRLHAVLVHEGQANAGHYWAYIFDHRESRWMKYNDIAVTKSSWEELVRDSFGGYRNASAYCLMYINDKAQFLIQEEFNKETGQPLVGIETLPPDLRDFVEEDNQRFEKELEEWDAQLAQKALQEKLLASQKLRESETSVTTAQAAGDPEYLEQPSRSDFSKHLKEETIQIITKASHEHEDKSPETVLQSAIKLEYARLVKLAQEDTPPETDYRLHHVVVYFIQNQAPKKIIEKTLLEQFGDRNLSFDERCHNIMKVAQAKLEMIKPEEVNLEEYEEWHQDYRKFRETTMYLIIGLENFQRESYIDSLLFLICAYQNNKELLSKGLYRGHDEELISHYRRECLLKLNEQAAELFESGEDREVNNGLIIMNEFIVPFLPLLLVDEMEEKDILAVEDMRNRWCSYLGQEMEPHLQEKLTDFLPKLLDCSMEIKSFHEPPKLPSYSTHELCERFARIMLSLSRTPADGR
Outline: as §1

USP28 = biological target: T4, USP28 (UniProt Q96RU2)
T4 sequence (whole entry): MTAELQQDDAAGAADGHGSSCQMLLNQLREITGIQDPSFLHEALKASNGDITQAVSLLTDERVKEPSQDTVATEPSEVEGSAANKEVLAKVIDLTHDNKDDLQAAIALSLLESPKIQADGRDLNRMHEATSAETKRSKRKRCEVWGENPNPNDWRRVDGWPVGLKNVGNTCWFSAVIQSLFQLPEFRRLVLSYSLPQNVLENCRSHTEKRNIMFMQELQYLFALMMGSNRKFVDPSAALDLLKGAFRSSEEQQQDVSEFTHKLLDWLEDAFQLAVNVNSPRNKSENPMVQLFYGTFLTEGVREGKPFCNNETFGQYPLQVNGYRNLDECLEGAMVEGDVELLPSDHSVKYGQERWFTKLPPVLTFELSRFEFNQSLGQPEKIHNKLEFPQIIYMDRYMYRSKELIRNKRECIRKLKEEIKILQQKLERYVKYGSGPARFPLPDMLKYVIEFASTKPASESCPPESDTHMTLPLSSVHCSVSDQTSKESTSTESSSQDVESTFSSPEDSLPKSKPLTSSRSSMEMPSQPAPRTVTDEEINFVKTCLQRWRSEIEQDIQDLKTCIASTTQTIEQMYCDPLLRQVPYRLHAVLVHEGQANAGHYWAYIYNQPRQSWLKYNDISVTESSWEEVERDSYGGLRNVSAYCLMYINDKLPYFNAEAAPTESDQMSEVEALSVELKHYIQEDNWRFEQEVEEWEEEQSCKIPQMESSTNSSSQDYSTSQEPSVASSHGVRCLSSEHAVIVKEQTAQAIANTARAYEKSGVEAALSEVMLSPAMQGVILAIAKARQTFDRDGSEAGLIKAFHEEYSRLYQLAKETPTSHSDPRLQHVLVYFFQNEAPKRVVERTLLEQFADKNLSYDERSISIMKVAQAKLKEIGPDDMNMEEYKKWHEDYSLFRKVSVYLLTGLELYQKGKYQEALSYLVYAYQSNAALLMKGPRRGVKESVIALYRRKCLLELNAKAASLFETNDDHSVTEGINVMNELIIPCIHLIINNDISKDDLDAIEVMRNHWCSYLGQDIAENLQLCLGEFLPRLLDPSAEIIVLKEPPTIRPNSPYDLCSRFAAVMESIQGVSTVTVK
Outline: as §1

Measured: log2 ratio of Biotin-Ahx-Ub-VS probe labelling

USP24, sequence (Q9UPU5 whole entry): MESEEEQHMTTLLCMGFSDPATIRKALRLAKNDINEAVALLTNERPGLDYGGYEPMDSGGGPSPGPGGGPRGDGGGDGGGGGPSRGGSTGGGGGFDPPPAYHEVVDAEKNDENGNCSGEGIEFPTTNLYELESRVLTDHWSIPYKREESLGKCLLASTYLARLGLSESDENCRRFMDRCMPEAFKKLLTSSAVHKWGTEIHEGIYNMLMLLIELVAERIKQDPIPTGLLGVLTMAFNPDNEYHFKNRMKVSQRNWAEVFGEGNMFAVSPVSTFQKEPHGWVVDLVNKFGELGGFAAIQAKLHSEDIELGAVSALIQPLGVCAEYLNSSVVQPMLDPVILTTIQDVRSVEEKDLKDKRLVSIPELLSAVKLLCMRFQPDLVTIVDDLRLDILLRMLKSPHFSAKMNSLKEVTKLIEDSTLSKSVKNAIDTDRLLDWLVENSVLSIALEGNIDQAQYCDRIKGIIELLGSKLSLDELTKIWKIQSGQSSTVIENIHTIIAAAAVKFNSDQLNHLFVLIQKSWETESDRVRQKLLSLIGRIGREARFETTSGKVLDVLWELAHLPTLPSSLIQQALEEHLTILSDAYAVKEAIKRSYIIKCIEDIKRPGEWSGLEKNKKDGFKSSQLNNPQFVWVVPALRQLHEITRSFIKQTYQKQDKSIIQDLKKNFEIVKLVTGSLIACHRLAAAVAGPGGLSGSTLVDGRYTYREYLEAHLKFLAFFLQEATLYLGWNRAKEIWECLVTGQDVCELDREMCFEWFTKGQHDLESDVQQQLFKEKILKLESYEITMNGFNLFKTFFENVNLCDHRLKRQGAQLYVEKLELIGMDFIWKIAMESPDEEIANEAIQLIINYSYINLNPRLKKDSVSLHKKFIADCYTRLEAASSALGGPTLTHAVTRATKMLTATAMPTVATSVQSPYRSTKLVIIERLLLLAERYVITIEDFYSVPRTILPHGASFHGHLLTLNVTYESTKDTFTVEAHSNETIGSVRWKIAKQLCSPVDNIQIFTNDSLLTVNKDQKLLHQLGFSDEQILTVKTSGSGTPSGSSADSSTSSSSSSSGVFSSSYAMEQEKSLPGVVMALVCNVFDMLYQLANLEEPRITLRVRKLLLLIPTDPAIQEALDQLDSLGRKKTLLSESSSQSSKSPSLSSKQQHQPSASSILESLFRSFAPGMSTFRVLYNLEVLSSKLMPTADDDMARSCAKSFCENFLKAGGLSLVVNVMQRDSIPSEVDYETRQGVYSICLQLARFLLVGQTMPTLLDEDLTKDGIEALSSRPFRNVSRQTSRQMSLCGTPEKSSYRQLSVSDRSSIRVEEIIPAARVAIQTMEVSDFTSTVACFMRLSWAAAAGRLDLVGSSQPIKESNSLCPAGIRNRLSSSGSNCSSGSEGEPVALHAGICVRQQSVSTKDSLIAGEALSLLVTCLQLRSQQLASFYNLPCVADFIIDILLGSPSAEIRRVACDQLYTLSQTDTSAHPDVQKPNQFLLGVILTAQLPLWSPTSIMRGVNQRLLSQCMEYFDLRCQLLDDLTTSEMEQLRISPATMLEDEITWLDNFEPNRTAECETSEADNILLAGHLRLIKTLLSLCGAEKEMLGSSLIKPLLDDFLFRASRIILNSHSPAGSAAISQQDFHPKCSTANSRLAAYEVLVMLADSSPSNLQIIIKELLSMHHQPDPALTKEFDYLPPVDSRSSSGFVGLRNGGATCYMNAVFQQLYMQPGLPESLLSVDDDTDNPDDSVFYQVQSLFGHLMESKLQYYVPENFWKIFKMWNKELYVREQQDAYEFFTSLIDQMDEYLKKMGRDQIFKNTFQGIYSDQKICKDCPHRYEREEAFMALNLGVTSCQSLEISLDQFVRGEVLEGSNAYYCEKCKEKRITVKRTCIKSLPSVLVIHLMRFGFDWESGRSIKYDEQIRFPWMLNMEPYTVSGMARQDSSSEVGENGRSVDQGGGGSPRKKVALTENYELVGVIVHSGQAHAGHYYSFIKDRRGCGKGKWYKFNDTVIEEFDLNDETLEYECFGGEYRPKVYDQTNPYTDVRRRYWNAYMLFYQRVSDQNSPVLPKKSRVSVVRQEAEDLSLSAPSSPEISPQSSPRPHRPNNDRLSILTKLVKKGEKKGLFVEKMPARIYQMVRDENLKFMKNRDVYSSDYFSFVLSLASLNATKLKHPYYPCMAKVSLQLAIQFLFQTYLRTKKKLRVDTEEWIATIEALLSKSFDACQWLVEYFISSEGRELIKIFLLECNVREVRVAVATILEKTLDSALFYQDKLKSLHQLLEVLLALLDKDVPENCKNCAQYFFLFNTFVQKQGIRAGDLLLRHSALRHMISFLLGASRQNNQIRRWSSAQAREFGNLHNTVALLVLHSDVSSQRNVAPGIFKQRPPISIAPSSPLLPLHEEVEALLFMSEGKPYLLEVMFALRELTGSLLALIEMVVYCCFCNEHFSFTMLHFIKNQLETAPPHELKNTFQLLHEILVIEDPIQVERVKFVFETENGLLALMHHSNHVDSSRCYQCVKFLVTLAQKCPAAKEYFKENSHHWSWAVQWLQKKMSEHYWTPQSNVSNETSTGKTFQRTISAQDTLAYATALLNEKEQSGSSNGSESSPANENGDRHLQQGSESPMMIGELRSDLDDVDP

O=C(CCl)N1CCOC2(CCC2)CC1
inactive: USP19 -0.704 | USP22 -0.382 | USP24 -0.23 | USP25 -0.448 | USP28 -0.346
